# High-throughput results (PubChem)
# In the library only some 3.9% were active in any assay of this set; here they are far more common.
# HT1080 IDH1KD tx – kills HT-1080 cells with IDH1 knockdown; HT-1080 IDH1 knockdown viability, ATP luminescence, 48 h; Potency, µM (highest dose often 46.1 µM), hits mostly cytotoxic; AID 686971; 2% of 360,000 active
#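 Viability of IDH1-knockdown HT-1080 fibrosarcoma cells was assessed by CellTiter-Glo after 48 h at 37 °C with titrated compound; concentration-effect curves were classified by fit quality and response size.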
# TGFb SMAD3 inh – TGF-b pathway inhibition; 1.2% of 410,000 active; Potency, µM (series often up to 46.1 µM), actives largely listed as inhibitors; AID 588855; HepG2 CAGA-GFP TGF-b/SMAD3 reporter, GFP fluorescence, 18 h; TGF-beta stimulated, 500 pg/mL final; note: nearly all actives have a fitted effect of over 65% in size
#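 HEPG2 CAGA-GFP, 1000 cells/well; 2 h settle, 37 C; cpd via pin tool; TGF-b 500 pg/mL final; 18 h, 37 C; GFP imaging ex488/em500-530; %Activity normalised to -TGF-b and +DMSO controls; CRC fit, curve class.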
# HT1080NT lethal – kills 2HG-producing HT-1080-NT fibrosarcoma cells. Potency, µM (top dose mostly 46.1 µM), usual class: cytotoxic. HT-1080-NT fibrosarcoma viability, CellTiter-Glo ATP luminescence, 48 h. 1.6% of 360,000 active;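 note: NT is the 2HG producing partner of a matched IDH1 knockdown line; nearly all actives have a fitted effect of over 55% in size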
#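 Toxicity toward the 2HG-producing NT line was scored as %Activity, normalised to DMSO and no-cell wells, from CellTiter-Glo luminescence after 48 hours' treatment.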
# ATXN2 expr inh – reduces ATXN2 reporter expression in HEK-293 cells; HEK-293 ATXN2-luciferase reporter, luminescence, 24 h; Potency, µM (series often up to 57 µM), usual class: inhibitors; 0.72% of 360,000 active; note: nearly all actives have a fitted effect of over 55% in size
#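 qHTS (up to 57 uM final) was run with 24 h compound exposure of reporter cells at 37 °C. Each well was multiplexed: SteadyGlo luminescence measured ATXN2-luciferase expression after a fluorogenic Gly-Phe-AFC viability readout (25 uM final).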
# HepG2 tox – kills HepG2 cells in TGF-b inhibitor counter-screen; HepG2 CAGA-GFP viability, ATP luminescence, 18 h; Potency, µM (doses to about 46.1 µM), hits mostly cytotoxic; 0.76% of 410,000 active; AID 588856
#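 CellTiter-Glo luminescence gave cytotoxicity after 18 hours at 37 degrees C. The cells were HepG2 CAGA-GFP in 1% FBS DMEM, stimulated with 500 pg/mL TGF-beta after compound addition. %Activity was normalised to no-cell wells (complete cell-killing) and DMSO (no toxicity), and curves were fitted and classified.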
# S2 tox – reduces viability in counter-screen for ATXN expression inhibitors; Potency, µM (top dose mostly 56.7 µM), hits mostly cytotoxic; 0.49% of 400,000 active; S2 cells (HEK-293 line with an ATXN2-luciferase reporter) viability, CellTiter-Fluor protease fluorescence, 24 h; note: nearly all actives have a fitted effect of over 40% in size
# A number is an active result; i = inactive; ? = inconclusive; nt = no result shown. Calls come from the whole dose curve; as a rule, active = well fitted curve in the direction sought with a large enough effect; inconclusive = small, poorly fitted or top-dose-only effect, or another doubt; inactive = no such curve, though single readings can be large; an effect the other way counts as inactive or inconclusive.
SMILES,HT1080 IDH1KD tx,TGFb SMAD3 inh,HT1080NT lethal,ATXN2 expr inh,HepG2 tox,S2 tox
O=C1c2ccc(Oc3cccc([N+](=O)[O-])c3)cc2C(=O)N1c1ccccn1,i,i,i,nt,i,i
Cc1noc(C)c1CC(=O)N1CCOc2c(cc(-c3nc4ccccc4s3)cc2OC2CCOC2)C1 (stereo not given),nt,nt,nt,nt,nt,i
C=CCN(C(=O)CCc1ccccc1OC)c1nc(-c2ccc(S(C)(=O)=O)cc2)cs1,?,i,i,i,4.47µM,i
Cc1ncc(CO)c2c1Oc1nc(-c3ccccc3)nc(SCC(=O)N3CCCCC3)c1C2,i,i,?,i,i,14.1µM
CSc1nc(N(C)NC(=O)c2ccc(F)cc2)c2ccccc2n1,0.52µM,?,?,i,i,?
COc1cc(C(=O)NC2CCN(C)CC2)ccc1Nc1ncc2c(n1)N(C1CCCCC1)CCC(=O)N2C,4.61µM,?,?,i,12.6µM,?
CN(C)c1ccc(NC(=O)Cn2cc(S(=O)(=O)Cc3ccccc3Cl)c3ccccc32)cc1,nt,nt,nt,nt,i,nt
O=c1[nH]c(=S)[nH]c2nc[nH]c12,nt,i,nt,nt,i,nt
Cc1ccc(C)c2c(/C=C/c3ccc(N(C)C)cc3)ccnc12,nt,i,nt,nt,i,nt
CC(=O)c1ccc(NC(=O)NCCc2c[nH]c3ccccc23)cc1,nt,i,nt,i,i,i
Cc1nc(C)c(C(=O)N/N=C/c2cc(Br)ccc2O)s1,2.1µM,?,?,nt,i,?
Cc1c(C(=O)N(C)C2CCOC2)sc2ncnc(NCc3ccc4c(c3)OCO4)c12 (stereo not given),nt,nt,nt,nt,nt,i
COc1ccc(CNC(=O)c2ccc3nc(CCc4ccccc4)oc3c2)cc1OC,nt,i,nt,28µM,i,?
COc1ccc(C)cc1Nc1nc(N)c2cc(OC)c(OC)cc2n1,18µM,?,?,?,i,?
N#CC1=C(N)C(C#N)(C#N)[C@H](c2ccoc2)[C@H]2CN(Cc3ccccc3)CC=C12,2.59µM,?,?,i,i,?
CC(=O)N(C)c1ccc(N=Cc2cc3c(cc2[N+](=O)[O-])OCO3)cc1,i,i,i,i,i,i
Cn1c(SCc2ccccc2)nc(C(F)(F)F)cc1=O,?,i,i,i,i,i
CC(=O)c1ccc(-c2ccc(C(=O)Nc3nc(-c4ccccn4)cs3)o2)cc1,10.3µM,12.6µM,?,i,i,i
CCN1C(=O)CC(C(C)C)N(C2CCCC2)c2nc(Nc3ccc(C(=O)NC4CCN(C)CC4)cc3OC)ncc21 (stereo not given),i,?,i,?,i,nt
COC(=O)c1cc(C)nc2c1C(=O)C(=O)C=C2N1CCOCC1,5.2µM,4.5µM,6.5µM,3.5µM,5µM,3.2µM
O=C(NC(c1ccc(Cl)cc1)c1ccccn1)C1CCN(CCOc2ccc(Cl)cc2Cl)CC1 (stereo not given),?,?,?,i,i,i
Cc1ccc(C)c(N/C(N)=N/c2nc(C)cc(C)n2)c1,i,i,i,i,i,i
Cc1ccccc1-c1noc(-c2ccc(N3CCN(c4ccccc4)CC3)c([N+](=O)[O-])c2)n1,nt,i,nt,i,i,i
COC1CCN(Cc2cn(Cc3ccccc3)nc2-c2cc3ccccc3o2)CC1,26µM,?,?,?,i,?
CCc1nc2ccc(C(=O)N(C)Cc3ccccc3)cn2c1N(C)CCCc1ccccc1,?,?,?,i,i,i
SMILES,HT1080 IDH1KD tx,TGFb SMAD3 inh,HT1080NT lethal,ATXN2 expr inh,HepG2 tox,S2 tox
COC(=O)NNC(=O)/C=C/c1ccccc1,i,i,i,i,i,i
Cc1ccc(-c2csc(NC(=O)c3ccc(-c4ccccc4)cc3)n2)o1,i,12.6µM,i,i,i,?
CC(C)c1ccc(NC(=O)Nc2nc(C(N)COCc3ccccc3)cs2)cc1 (stereo not given),?,11.2µM,20.6µM,?,10µM,?
COc1ccc(CNC(=O)C/C(C)=N/NC(=O)COc2ccc(C)cc2Br)cc1,18.4µM,?,16.4µM,i,i,i
O=c1[nH]c(=O)n(Cc2ccccc2)c2nc(-c3ccc(Oc4ccc(F)cc4)c([N+](=O)[O-])c3)n(CCO)c12,?,13µM,21µM,?,i,?
CN(C)CCNC(=O)c1cc2cc(Br)ccc2oc1=O,i,i,i,i,i,i
Cc1ccc(-n2cc(-c3ccccc3)c3c(N4CCOCC4)ncnc32)cc1,?,i,?,i,i,i
O=C1/C(=C/c2ccccc2O)SC(=S)N1Cc1cccnc1,i,?,i,28µM,i,16µM
